# RXFP1 agonist: RXFP1 (human) receptor agonism; 370,000 tested, 0.3% active; Q9HBX9; Potency, µM (top dose mostly 57.5 µM), hits mostly activators; AID 2676; HEK293T-RXFP1 cAMP TR-FRET, 30 min; response scale: percent of porcine relaxin response, buffer zero; active = well fitted activation curve with a large enough effect; inconclusive = small, poorly fitted or top-dose-only effect; also: nearly all actives have a fitted effect of over 60% in size
# Target sequence (Q9HBX9 whole entry, looked up): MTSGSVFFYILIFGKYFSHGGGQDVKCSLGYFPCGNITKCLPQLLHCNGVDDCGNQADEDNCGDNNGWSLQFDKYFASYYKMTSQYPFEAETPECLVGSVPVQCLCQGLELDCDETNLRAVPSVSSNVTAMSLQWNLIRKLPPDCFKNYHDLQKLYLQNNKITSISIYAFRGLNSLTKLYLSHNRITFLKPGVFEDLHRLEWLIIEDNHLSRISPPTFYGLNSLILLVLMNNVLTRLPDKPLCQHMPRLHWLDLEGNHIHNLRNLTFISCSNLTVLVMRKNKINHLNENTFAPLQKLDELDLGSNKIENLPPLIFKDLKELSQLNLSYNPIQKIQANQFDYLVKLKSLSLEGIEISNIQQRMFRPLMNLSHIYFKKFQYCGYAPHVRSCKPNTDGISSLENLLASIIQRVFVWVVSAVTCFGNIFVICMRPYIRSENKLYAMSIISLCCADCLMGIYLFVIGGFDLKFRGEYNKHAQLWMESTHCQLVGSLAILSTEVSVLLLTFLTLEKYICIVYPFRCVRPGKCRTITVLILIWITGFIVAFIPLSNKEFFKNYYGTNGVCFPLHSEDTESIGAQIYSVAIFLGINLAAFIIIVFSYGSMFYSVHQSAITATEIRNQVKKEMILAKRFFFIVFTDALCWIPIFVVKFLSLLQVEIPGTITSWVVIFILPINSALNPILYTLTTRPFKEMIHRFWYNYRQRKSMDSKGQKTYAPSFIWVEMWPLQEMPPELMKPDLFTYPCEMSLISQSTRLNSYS
#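 Agonist response is measured as cAMP accumulation in an RXFP1-transfected HEK293T line under PDE4 inhibition. Values are scaled between buffer-only and 29 nM porcine relaxin, and EC50s come from standard Hill equation fits.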
# RXFP1 antag: RXFP1 (human) relaxin receptor antagonism | HEK293-RXFP1, relaxin-stimulated cAMP HTRF, 30 min; stronger effect = lower value | AID 1259400 | activity change, negative = inhibition, % at 57.5 µM | 350,000 tested, 0.59% active;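 active = activity change of -60% or lower, but not beyond a set lower limit; inconclusive = change between -60% and -40%, or beyond the set limit; inactive = change above -40%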
# gsp antag: antagonizes gsp, the McCune-Albright syndrome mutation; gsp-mutant cells, cAMP HTRF, 30 min; Potency, µM (top dose mostly 76.9 µM), most hits filed as inhibitors; 340,000 tested, 0.4% active; AID 624288; calls by dose curve; cell line not stated here;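 also: intracellular cAMP measured with PDE inhibitor Ro 20-1724 present during compound exposure; nearly all actives have a fitted effect of over 65% in size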
#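 G418-selected cells were plated in DMEM/10% FBS for 16-24 h at 37C, then treated with compounds plus the PDE inhibitor […] (300 uM solution added) for 30 min at 37C. Intracellular cAMP was measured by HTRF after 30 min lysis at room temperature.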
# gsp agonist: activates gsp, the McCune-Albright syndrome mutation. gsp mutant cells, cAMP HTRF, 30 min. Potency, µM (series often up to 76.9 µM), usual class: activators. 340,000 tested, 0.13% active; active = well fitted activation curve with a large enough effect; inconclusive = small, poorly fitted or top-dose-only effect, or another doubt; inactive = no such curve, though single readings can be large or run the other way; cell line not stated here;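 also: phosphodiesterase inhibitor Ro 20-1724 added with compounds to block cAMP breakdown; nearly all actives have a fitted effect of over 60% in size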
#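 Cells in DMEM/10% FBS with G418 were pretreated with compounds in DMSO plus […] (300 uM stock) for 30 min at 37C. cAMP was measured by HTRF (cAMP-d2 plus anti-cAMP antibody-K) after 30 min at room temperature.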
# Akt phos inh: blocks phosphorylation of Akt; Neuro2A IGF-stimulated pAkt S473 HTRF, 20 min; stronger effect = lower value; activity change, % for hits at 50 µM; 360,000 tested, 0.32% active; in the data active = activity change below about -80%; inconclusive = mostly about -51% to -80%
#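 Neuro2A cells (4,500/well, DMEM with 0.5% FBS) were treated with compound at a single 50 µM final concentration, stimulated with 6 nM IGF for 20 min at 37 °C, and lysed. Phospho-Akt Ser473 was read by HTRF as 665/615 ratio ×10^4.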
# Numbers stand for hits; i = inactive; ? = inconclusive; nt = no result given; [ ] = another dose, or the depositor's remark. Compounds with a hit are over-represented: about 1.2% of the library has one in this group of screens.
SMILES,RXFP1 agonist,RXFP1 antag,gsp antag,gsp agonist,Akt phos inh
CCOc1ccc(N2C(=O)CC(C(C)c3ccccc3)C2=O)cc1 (centres undefined),i,i,i,i,i
COc1ccc(OC)c(-n2nnnc2SCC(=O)Nc2ccc3c(c2)OCCO3)c1,i,i,i,11.2µM,i
CC(=O)OCCCNc1cc(Sc2nc3ccccc3s2)c2nonc2c1[N+](=O)[O-],i,i,i,i,i
Cc1cc(C)c(S(=O)(=O)NCCc2sc3nc(-c4ccc(F)cc4)nn3c2C)c(C)c1,i,i,nt,nt,nt
O=C(c1ccc(NS(=O)(=O)c2ccccc2)cc1)N1CCCC1,i,i,i,i,-118%
Cc1cccc(Nc2nc(N)c([N+](=O)[O-])c(N3CC(C)CC(C)C3)n2)c1 (centres undefined),i,i,i,i[15.4 µM],i
Cc1ccc(-c2csc(Nc3ccccn3)n2)cc1,i,i,i,?,i
Cc1ccc2c(c1)nnn2C1CCN(S(=O)(=O)c2cccc(S(=O)(=O)N(C)C)c2)CC1,i,i,25µM,i,i
Cc1c(O)ccc(C(=O)COc2ccc(F)cc2)c1O,i,i,i,i,-89%
Cc1cc(NC(=O)CSc2ncnc3c2cnn3-c2cccc(Cl)c2)no1,6.3µM,i,i,i,i
COc1ccc(OCc2cc(C(=O)N3CCCCCCC3)no2)c(Cl)c1,i,i,i,?,i
CN1c2ccsc2C(O)=C(C(=S)Nc2ccc(F)c(Cl)c2)S1(=O)=O,i,i,35µM,i,i
CNc1oc(-c2cccs2)nc1S(=O)(=O)c1ccccc1,i,i,i,i[15.4 µM],i
CCOC(=O)c1c(/N=C/N(C)C)sc(/C=N/Nc2ccccc2)c1-c1ccc(Cl)cc1,i,i,i,13µM,i
O=C(CN1CCC2(CC1)OCCO2)c1c[nH]c2ccccc12,i,i,i,i,-122%
Cc1c2cnn(CC(=O)NCc3ccc(F)cc3)c(=O)c2c(C)n1Cc1cccc(Cl)c1,i,i,nt,nt,nt
O=[N+]([O-])c1ccc(N/N=C/c2ccc(O)c(O)c2O)c(S(=O)(=O)N2CCOCC2)c1,i,-85,?,i[15.4 µM],i
CCn1c2ccccc2c2nnc(SCC(=O)NCc3cccs3)nc21,i,i,i,i,i
CN(C)S(=O)(=O)Oc1cccc(C(=O)Nc2cccc(Cl)c2)c1,i,i,28µM,i,i
Cc1ccc(-c2cc(-c3ccccc3)[nH]c(=S)c2C#N)cc1,i,i,i,?,i
O=S(=O)(Nc1ccc2c3c(cccc13)CC2)c1ccc(F)cc1,i,i,i,i,i
Cc1cc(=O)oc2cc(O[C@@H]3SC[C@@H](O)[C@H](O)[C@H]3O)ccc12,nt,i,nt,nt,nt
CCNC(=O)[C@@H]1CCCN1C(=O)[C@H](CCCN=C(N)N)NC(=O)[C@H](CC(C)C)NC(=O)CNC(=O)[C@H](Cc1ccc(O)cc1)NC(=O)[C@H](CO)NC(=O)[C@H](Cc1c[nH]c2ccccc12)NC(=O)[C@H](Cc1cnc[nH]1)NC(=O)[C@@H]1CCC(=O)N1,nt,i,nt,nt,nt
CCc1cccc(C)c1NC(=O)COCc1cc(-c2ccc3c(c2)OCO3)on1,i,i,nt,nt,nt
Cc1ccc(-c2nc3ncccc3o2)cc1NC(=O)c1cccs1,i,i,35µM,i,i
SMILES,RXFP1 agonist,RXFP1 antag,gsp antag,gsp agonist,Akt phos inh
Cc1ccc(OCC(=O)Nc2ccc(N3CCN(C(=O)c4ccco4)CC3)cc2)cc1C,i,i,45µM,i[15.4 µM],i
O=C(c1cccs1)N1N=C(c2ccccc2)CC1c1ccc(O)cc1 (centres undefined),i,?,28.2µM,i,i
C=CCn1c(CCn2c3ccccc3c3ccccc32)n[nH]c1=S,i,?,i,i,i
COc1cc2ccccc2cc1C(=O)Nc1cccc(-c2nc3cc(C)c(C)cc3o2)c1,i,i,nt,nt,nt
CCNc1nc(N2CCOCC2)nc(N(c2ccccc2)c2ccccc2)n1,i,i,i,i,-110%
CCCC(=O)NC(c1ccc(C(C)C)cc1)c1ccc2cccnc2c1O (centres undefined),i,?,i,i,i
Cc1ccc(C(CC(=O)NCc2ccco2)c2ccccc2)c(O)c1 (centres undefined),i,i,i,i,i
CCn1c2ccccc2c2cc(/C=N/n3c(-c4cc(C)[nH]n4)n[nH]c3=S)ccc21,i,i,35.5µM,i[15.4 µM],i
O=C(Cn1cc(/C=C\[N+](=O)[O-])c2ccccc21)Nc1ccccc1,i,-105,i,i,i
CCOC(=O)c1cc(CC)sc1NC(=O)c1ccc2c(c1)OCCO2,i,i,?,i,-113.2%
CC(C)Oc1ccc(C(=O)OC(C)C(=O)NC2CCCCC2C)cc1 (centres undefined),i,i,i,?,i
CC1(C)CC(=O)C2=C(C1)N1C(=C(C#N)C2c2ccc(Cl)cc2)N=C(N)c2ccccc21 (centres undefined),i,?,35µM,i,i
CN(C)c1ccc(/C=N/n2c(-c3ccccc3Br)n[nH]c2=S)cc1,i,-94,?,i,i
COc1ccc(C(=O)NC2CCCCCC2)cc1S(=O)(=O)N1CCCC1,i,i,11µM,i[15.4 µM],i
O=C(O)C1CCC(Cn2c(SCc3cc(=O)n4cc(Br)ccc4n3)nc3ccsc3c2=O)CC1 (centres undefined),8.9µM,i,nt,i[15.4 µM],i
O=C(CSc1oc(-c2ccco2)nc1S(=O)(=O)c1ccccc1)NCC1CCCO1 (centres undefined),i,i,i,i,-101%
Cn1c(=O)c([N+](=O)[O-])c(NCCCn2ccnc2)c2ccccc21,i,i,i,i[15.4 µM],i
Cc1ccc(SCC(=O)Nc2cc([N+](=O)[O-])ccc2O)cc1,i,i,50.1µM,i[15.4 µM],i
COc1cc(/C=C2/SC(=O)NC2=O)ccc1Oc1ccc([N+](=O)[O-])cc1[N+](=O)[O-],i,i,25µM,?,i
CC(=O)c1c(C)[nH]c(C(=O)OCC(=O)Nc2ccc(Cl)c(S(=O)(=O)N(C)C)c2)c1C,i,i,39.8µM,i,i
O=C(/C=C/c1ccccc1Cl)Nc1nc(-c2cccs2)ns1,i,i,nt,nt,nt
N#Cc1cc(-c2ccc(Cl)cc2)cn(Cc2c(Cl)cccc2Cl)c1=O,i,i,i,i,-95%
CCN(CC)c1ccc2nc3c4ccccc4c(=O)cc-3oc2c1,i,i,i,i,i
CC(C)CS(=O)(=O)c1oc(-c2ccc(F)cc2)nc1S(=O)(=O)c1ccccc1,i,-82,nt,nt,nt
CNC(=O)c1ccccc1NC(=O)c1cccc(S(=O)(=O)N2CCC(C)CC2)c1,i,i,i,?,i
SMILES,RXFP1 agonist,RXFP1 antag,gsp antag,gsp agonist,Akt phos inh
COc1ccc(-n2cnnc2SCC(=O)N2CCN(c3ccccc3)CC2)cc1,i,i,i,i,-108%
CCOC(=O)N1CCN(C(=O)CSc2ccc3nnc(-c4cccnc4)n3n2)CC1,14.1µM,i,i,?,i
CC(=O)NCCNc1nc2c(-c3ccccc3)nnn2c2ccccc12,i,i,i,22.4µM,i
O=C(CSc1nnnn1C1CCCC1)Nc1ccc(F)cc1,i,i,i,i,-110.4%
Cc1nc2n(c(=O)c1CCN1CCC(c3noc4cc(F)ccc34)CC1)CCC[C@H]2O,nt,i,nt,nt,nt
Cc1ccc(-c2noc(CN(C(=O)c3ccc(C(C)(C)C)cc3)C(C)C)n2)cc1,i,nt,nt,nt,nt
CC(C)NC(=O)CC(=O)Nc1ccc2nc3n(c(=O)c2c1)CCCCC3,i,nt,nt,nt,nt
